From PMC4336329 (PLoS ONE, 2015)
The whole screen tested about 310,000 compounds, of which about 14,000 (4.5%) showed an effect of 50% or more. The effect is printed as a negative number. The sample as a whole holds a higher share of strong results than the screen did.

target: human ether-à-go-go-related gene (hERG) potassium channel (human, UniProt Q12809); experiment: primary screen, population patch clamp on CHO cells stably expressing hERG; higher = less effect of the substance
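Note: peak tail current of the secondary pulse compared with the same well before compound.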

Sequence of human ether-à-go-go-related gene (hERG) potassium channel (Q12809 whole entry, looked up): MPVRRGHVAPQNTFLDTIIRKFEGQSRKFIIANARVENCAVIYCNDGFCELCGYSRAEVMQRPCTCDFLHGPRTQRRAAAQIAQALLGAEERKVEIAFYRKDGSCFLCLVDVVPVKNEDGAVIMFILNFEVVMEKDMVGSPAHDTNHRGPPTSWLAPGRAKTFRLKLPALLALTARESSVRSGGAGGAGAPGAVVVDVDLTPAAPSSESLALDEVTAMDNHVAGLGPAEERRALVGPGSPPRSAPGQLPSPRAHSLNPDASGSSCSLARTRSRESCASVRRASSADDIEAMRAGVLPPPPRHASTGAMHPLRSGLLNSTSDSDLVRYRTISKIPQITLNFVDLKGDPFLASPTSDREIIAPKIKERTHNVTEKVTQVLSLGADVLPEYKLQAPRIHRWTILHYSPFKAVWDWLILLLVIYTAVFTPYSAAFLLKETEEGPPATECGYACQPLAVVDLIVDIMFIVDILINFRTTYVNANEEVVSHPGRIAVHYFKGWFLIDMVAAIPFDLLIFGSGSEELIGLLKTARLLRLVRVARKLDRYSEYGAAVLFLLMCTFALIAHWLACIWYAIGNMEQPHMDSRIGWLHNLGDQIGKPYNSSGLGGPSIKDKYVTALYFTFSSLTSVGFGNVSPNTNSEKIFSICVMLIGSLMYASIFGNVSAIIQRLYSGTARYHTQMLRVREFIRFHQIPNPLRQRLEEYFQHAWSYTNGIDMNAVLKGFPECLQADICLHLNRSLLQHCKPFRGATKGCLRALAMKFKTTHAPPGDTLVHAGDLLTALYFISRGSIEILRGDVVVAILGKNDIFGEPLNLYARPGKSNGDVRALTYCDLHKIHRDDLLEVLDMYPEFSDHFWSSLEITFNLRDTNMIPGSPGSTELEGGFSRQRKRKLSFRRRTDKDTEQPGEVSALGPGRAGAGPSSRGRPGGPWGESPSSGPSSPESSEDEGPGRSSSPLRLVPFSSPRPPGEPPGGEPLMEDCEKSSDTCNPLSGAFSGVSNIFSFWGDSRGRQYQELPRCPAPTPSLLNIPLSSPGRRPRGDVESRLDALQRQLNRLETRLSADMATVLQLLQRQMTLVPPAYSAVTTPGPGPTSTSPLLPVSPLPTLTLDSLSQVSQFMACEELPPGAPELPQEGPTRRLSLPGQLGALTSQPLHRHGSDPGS

Row | Compound | hERG current change (%, negative = inhibition) at 10uM [%]
1 | COc1cc(/C=C/C(=O)OCC(=O)Nc2ccc(C)cc2[N+](=O)[O-])ccc1O | -20.5
2 | Cc1ccc(N=C2C(=O)Nc3ccccc32)cc1C | 7.9
3 | CC(C)C(=O)Nc1ccc2c(c1)nc(CCN1CCN(c3ccccn3)CC1)n2C | -18.2
4 | Cc1ccc(N(CC(=O)NCC(O)c2ccccc2)S(=O)(=O)c2ccc(C)cc2)cc1 (stereo not drawn) | -65.9
5 | CCOC(=O)c1[nH]c2ccccc2c1N=C(C)N(CC)CC | -54.7
6 | Cc1ccc(NC(=S)N(CCCN2CCOCC2)Cc2ccco2)cc1C | -31.9
7 | CN1CCN(c2oc(Cc3cccc4ccccc34)nc2C#N)CC1 | -9.75
8 | CN1CCN(c2ncnc3c2cnn3C)CC1 | 19.5
9 | CCOC(=O)C1(Cc2cccc(F)c2)CCN(Cc2cn(CC)nc2C)CC1 | -38
10 | Clc1ccc2nnnc(-c3ccccc3)c2c1 | -9.98
11 | Cc1cc(C)c2c(N)c3ccccc3nc2n1 | -53.9
12 | CC(Oc1ccccc1)C(=O)NNS(=O)(=O)c1ccc([N+](=O)[O-])cc1 (stereo not drawn) | 13.4
13 | CCN1CCN(CC(O)COc2ccc3c(C)cc(=O)oc3c2)CC1.Cl (stereo not drawn) | -0.83
14 | COc1cccc(NC(=O)N2CCCC2C(=O)NC2CC2)c1 (stereo not drawn) | 3.61
15 | Nc1ccc(CCN2CCN(c3cccc(C(F)(F)F)c3)CC2)cc1 | -67.2
16 | Cn1c(=O)n(CCc2ccccc2)c(=O)c2c1nc1n2CCCN1c1ccccc1 | -20.7
17 | COc1nc(Oc2ccc(=O)n(C)n2)nc(N(C)C)n1 | 0.595
18 | CC(C)Oc1ccc(C(=O)Nc2ccc(Cl)c(S(=O)(=O)Nc3ccc(Cl)cc3)c2)cc1 | 2.46
19 | O=C(NCCN1CCOCC1)c1cccc(S(=O)(=O)N2CCCCCC2)c1 | 7.38
20 | Cc1ccc2[nH]c3c(=O)n(CC(=O)NCCCN(C)Cc4ccccc4)ncc3c2c1 | -31.6
21 | CCOc1cc(/C=C/c2nc3ccccc3c(=O)[nH]2)ccc1O | 13.4
22 | CCCCN(CCCC)CCNC(=O)c1cn(C)c2ccc(S(=O)(=O)N(C)C3CCCCC3)cc2c1=O | -76.7
23 | c1ccc(OCc2noc(CN3CC[C@@H]4CCCC[C@H]4C3)n2)cc1 | 0.704

Row | Compound | hERG current change (%, negative = inhibition) at 10uM [%]
24 | Fc1ccc(CSc2ccc3nnc(-c4cccnc4)n3n2)cc1 | -71.5
25 | Cc1nc(SCC(=O)Nc2cccc(Cl)c2)n[nH]1 | 6.87
26 | O=C(NCc1ccco1)c1c2c(nc3ccccc13)CCC2 | -24.8
27 | Cc1ccc2[nH]c(=O)c(CN(CC3COCCO3)C(=O)Nc3ccccc3C)cc2c1 (stereo not drawn) | 3.87
28 | CC(C)(C)n1nnnc1C(c1cccc(C#N)c1)N1CCN2CCCC2C1 (stereo not drawn) | 4.48
29 | Fc1ccccc1N1CCN(C2CCN(Cc3c[nH]c4ccccc34)CC2)CC1 | -54.5
30 | COC(=O)Oc1ccc(/C=C/C(=O)OC(C)C)cc1OC(=O)OC | 1.69
31 | CCC(C)NC(=O)COc1ccccc1[N+](=O)[O-] (stereo not drawn) | 16
32 | C[n+]1c2n(c3ccccc31)N=C(c1ccccc1)CS2.[Br-] | -47.3
33 | O=C(O)Cc1sc(NCCc2ccccc2)nc1-c1ccc(F)cc1 | 3.77
34 | O=[N+]([O-])c1cccnc1N1CCCCC1 | 5.7
35 | Nn1c(SCc2cccc(Cl)c2)nnc1-c1ccncc1 | -2.64
36 | CSCC[C@H](NC(=O)COc1ccc(Cl)cc1)c1nc2ccccc2[nH]1 | -56.5
37 | CC(C)(C)c1ccc(Cn2c(=O)cnc3ccccc32)cc1 | -4.85
38 | Cc1[nH]n(-c2ccccc2)c(=O)c1C=NCc1ccncc1 | -58.1
39 | Cc1ccc(CNC(=O)c2ccc(N3CCC4(CC3)CC(c3ccccc3)=NO4)c(NC(=O)c3cccc(C)c3)c2)cc1 | -6.37
40 | CC(=O)Nc1ccc(NS(=O)(=O)c2ccccc2)cc1 | 17.1
41 | O=C(NCc1ccccn1)c1ccccc1OCc1ccc(F)cc1 | -56.9
42 | Cn1ncc2c(Nc3ccc([N+](=O)[O-])cc3)nc(Cl)nc21 | 18.9
43 | Cc1nn2c(NCC(C)C)c3c(nc2c1-c1ccccc1)CCC3 | 4.8
44 | C(=C\c1ccccc1)/C=N/N1CCN(Cc2ccccc2)CC1 | 1.45
45 | COc1ccc2c(c1)c1nc3ccccc3nc1n2Cc1ccc(OC(C)C)c(OC)c1 | -0.905
46 | CCOC(=O)N1CCC(NC(=O)C2CCCN(Cc3nc(-c4cccc(C)c4)oc3C)C2)CC1 (stereo not drawn) | -63.6

Row | Compound | hERG current change (%, negative = inhibition) at 10uM [%]
47 | CC1CCCCN1C(=O)c1cc2nc(-c3ccccc3)cc(-c3ccccc3)n2n1 (stereo not drawn) | -14.5
48 | CCCCn1c(N)c(N(CC(C)C)C(=O)c2cccc(S(=O)(=O)N3CC(C)OC(C)C3)c2)c(=O)[nH]c1=O (stereo not drawn) | 21.6
49 | CN(Cc1nc(-c2ccccc2)no1)C(=O)c1ccc2c(c1)OCO2 | -20.5
50 | CN1N=C(C(=O)N2CCc3c([nH]c4ccccc34)C2c2ccccc2Cl)CCC1=O (stereo not drawn) | -36.9
51 | Cc1c(CCOC(=O)CC23CC4CC(CC(C4)C2)C3)sc[n+]1CC(=O)c1ccc(Br)cc1.[Br-] | -75.1
52 | Cc1cc(C)nc(/N=C(\N)Nc2ccc3c(c2)OCCO3)n1 | 6.67
53 | CCCCNC(=O)CCSc1ccc(C)cc1 | -2.9
54 | Cc1nn(Cc2ccc(Cl)cc2Cl)c(C)c1NC(=O)NC12CC3CC(CC(C3)C1)C2 | 7.38
55 | CS/C(=N\S(=O)(=O)c1ccccc1)c1ccccc1 | 0.781
56 | O=C(C1CCCCC1)N1CC(=O)N2CCc3ccccc3C2C1 (stereo not drawn) | 10.2
57 | COc1ccc(C2Nc3ccccc3NC3=C2C(=O)CC(C)(C)C3)cc1O (stereo not drawn) | 19
58 | O=C(Nc1cccc(C(=O)O)c1)/C(=C/c1ccc([N+](=O)[O-])cc1)NC(=O)c1ccccc1 | -5.36
59 | COCCN(C(=O)CSc1nnc(Nc2ccc(C)cc2)s1)c1c(N)n(CC(C)C)c(=O)[nH]c1=O | -7.66
60 | Cc1cc(C)cc(NC(=O)NCC2CCN(Cc3cc(C)ccc3C)CC2)c1 | -51
61 | CN1CCc2c(sc3c2C(=O)NC(c2ccccn2)N3)C1 (stereo not drawn) | -1.35
62 | CCC1=C(c2ccc(C)cc2)S(=O)(=O)N=C1N1CCC(C(=O)NCCCN2CCCCC2)CC1 | 20.5
63 | Cc1ccc(-c2nnc(SCC(=O)Nc3ccccc3F)o2)cc1 | 6.53
64 | CCN(CC)c1ccc(NC(=O)CN(C)Cc2cccs2)cc1 | 6.07
65 | CC(=O)OC(C(=O)NC1CCCCC1)c1ccncc1 (stereo not drawn) | -11.7
66 | COc1cccc(NC(=O)CCN2CCN(c3ccccc3F)CC2)c1 | -12
67 | COc1ccc(-c2noc(CN(Cc3nccn3C)C(C)C)n2)cc1 | -6.99
68 | CCc1ccc(N(C(=O)c2csnn2)C(C(=O)NC2CCCC2)c2cccnc2)cc1 (stereo not drawn) | -24.9
69 | CC(=O)C1=C(O)C(=O)N(c2ccc(Br)cn2)C1c1ccccc1F (stereo not drawn) | 10.6

Row | Compound | hERG current change (%, negative = inhibition) at 10uM [%]
70 | COc1ccc(CC2(CO)CCN(Cc3ccc(NC(C)=O)cc3)CC2)cc1 | -57.4
71 | COc1ccc(C(=O)Nc2cccc(S(C)(=O)=O)c2)cc1OC | 6.89
72 | CN(C)S(=O)(=O)c1cccc(C(=O)NCC2(N3CCOCC3)CCCCC2)c1 | -13.4
73 | O=C(CN1CCC(n2nnc3cc(F)ccc32)CC1)NNC(=O)c1ccccc1 | -11.9
74 | COc1ccc(-c2nc(NC(C)=O)sc2-c2ccccc2)cc1 | 34.7
75 | Cl.O=C(Nc1cccc(Cl)c1)NC1CCN(C2CCCCC2)C1 (stereo not drawn) | -56.6
76 | COc1cccc(N2C(=O)CC(N3CCN(c4ccc([N+](=O)[O-])cc4)CC3)C2=O)c1 (stereo not drawn) | -52.1
77 | Cc1cc(C(=O)N2CCc3c([nH]c4ccccc34)C2c2c(F)cccc2Cl)no1 (stereo not drawn) | 5.46
78 | CCC(=O)N1N=C(c2ccc(NS(C)(=O)=O)cc2)CC1c1ccc(C)cc1 (stereo not drawn) | -44.7
79 | CCC(C)(C)n1nnnc1C(C(C)C)N(Cc1cccnc1)Cc1ccco1 (stereo not drawn) | -2.92
80 | C/C=C/c1ccccc1OCc1ccc(C(=O)O)o1 | 20
81 | Cc1ccc(S(=O)(=O)N(CC(=O)NCc2cccnc2)c2ccc(F)cc2)cc1 | -61.2
82 | COc1ccc(C2Nc3ccccc3C(=O)N2NS(=O)(=O)c2ccc(C)cc2)c(OC)c1 (stereo not drawn) | 3.22
83 | COc1ccc2c(c1)c(C(=O)N/N=C/c1ccc(Br)cc1)c(C)n2C | -64.1
84 | Cc1cc(C)cc(OCC(O)CN2CCN(Cc3ccc4c(c3)OCO4)CC2)c1.Cl (stereo not drawn) | -76
85 | Cc1nn(-c2ccccc2)nc1C(=O)Nc1ccc2[nH]ncc2c1 | 6.02
86 | CCN(CC(=O)Nc1cc(Cl)ccc1C)C(=O)CCOc1ccccc1C | 18.4
87 | Cc1ccc(-n2ncc3c2ncn2c(C)nnc32)cc1C | -10.5
88 | CC(C)Nc1ccc(Nc2ccnc3cc4ccccc4cc23)cc1 | -72.7
89 | O=[N+]([O-])c1ccc(Cc2nnc(-c3ccccc3Cl)o2)cc1 | -15.5
90 | Cc1ccc(NC(=O)CN2CCCCC2)c2c1CC(C)(C)O2 | 1.17
